# Experimental data reported in PMC7862700, “An all-to-all approach to the identification of sequence-specific readers for epigenetic DNA modifications on cytosine”.
# Experiments:
# Test in all cases: DAPPL (digital affinity profiling via proximity ligation, sequencing); 10 mM Tris-HCl pH 7.5, 50 mM NaCl, 1 mM DTT, 4% glycerol, room temperature, 30 min; GST-TFs on glutathione beads, 16-mer random dsDNA library, 0.1% formaldehyde crosslink after washing; high values mean tight binding
# FLI1 = target: T1, FLI1 (Homo sapiens, UniProt Q01543 1-452); details: protein: recombinant; tags: N-terminal GST; dsDNA, one strand shown
# T1 sequence: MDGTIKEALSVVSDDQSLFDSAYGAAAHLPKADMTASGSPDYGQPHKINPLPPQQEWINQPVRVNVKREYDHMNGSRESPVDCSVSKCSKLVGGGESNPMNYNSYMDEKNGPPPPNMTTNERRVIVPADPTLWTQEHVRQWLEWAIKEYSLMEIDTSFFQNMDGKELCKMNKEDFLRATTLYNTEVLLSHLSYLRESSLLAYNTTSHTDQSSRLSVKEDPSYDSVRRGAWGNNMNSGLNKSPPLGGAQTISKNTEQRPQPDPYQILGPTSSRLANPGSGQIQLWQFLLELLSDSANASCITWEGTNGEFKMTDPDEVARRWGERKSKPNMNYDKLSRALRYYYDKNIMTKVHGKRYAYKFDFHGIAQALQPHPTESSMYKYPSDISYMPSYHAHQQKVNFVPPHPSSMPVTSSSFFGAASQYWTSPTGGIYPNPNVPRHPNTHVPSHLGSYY
# Outline: (§1)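 The binding signal reported is, for every hexamer, its read frequency for a factor over its read frequency for the tag-only sample. Reads came from pools of yeast-expressed, GST-fused human transcription factors on glutathione beads, barcoded with DNA and mixed with that sample, which were incubated with 200 nmole of a random double-stranded 16-mer DNA library in Tris/NaCl/DTT/glycerol buffer at room temperature for 30 min. After washing, the pools were crosslinked with 0.1% formaldehyde, proximity-ligated with BsaI/T4 ligase for 1 h at 37 °C, PCR-amplified and sequenced on an Illumina NextSeq500.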
# ELK1 = target: T2, ELK1 (Homo sapiens, UniProt P19419 1-428); details: protein: recombinant; tags: N-terminal GST; dsDNA, one strand shown
# T2 sequence: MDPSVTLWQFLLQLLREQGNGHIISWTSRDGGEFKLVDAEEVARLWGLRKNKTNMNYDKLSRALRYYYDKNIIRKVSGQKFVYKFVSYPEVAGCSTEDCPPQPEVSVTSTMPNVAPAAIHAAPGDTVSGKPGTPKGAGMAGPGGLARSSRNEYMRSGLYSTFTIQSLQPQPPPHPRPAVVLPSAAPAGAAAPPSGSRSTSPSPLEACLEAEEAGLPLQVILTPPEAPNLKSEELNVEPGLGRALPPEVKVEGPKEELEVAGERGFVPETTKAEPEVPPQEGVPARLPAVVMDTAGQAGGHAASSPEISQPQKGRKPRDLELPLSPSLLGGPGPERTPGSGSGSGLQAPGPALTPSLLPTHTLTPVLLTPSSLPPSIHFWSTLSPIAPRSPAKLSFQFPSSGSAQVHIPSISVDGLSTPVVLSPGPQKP
# Outline: as §1
# ERG = target: T3, ERG (Homo sapiens, UniProt P11308 1-479); details: protein: recombinant; tags: N-terminal GST; dsDNA, one strand shown
# T3 sequence: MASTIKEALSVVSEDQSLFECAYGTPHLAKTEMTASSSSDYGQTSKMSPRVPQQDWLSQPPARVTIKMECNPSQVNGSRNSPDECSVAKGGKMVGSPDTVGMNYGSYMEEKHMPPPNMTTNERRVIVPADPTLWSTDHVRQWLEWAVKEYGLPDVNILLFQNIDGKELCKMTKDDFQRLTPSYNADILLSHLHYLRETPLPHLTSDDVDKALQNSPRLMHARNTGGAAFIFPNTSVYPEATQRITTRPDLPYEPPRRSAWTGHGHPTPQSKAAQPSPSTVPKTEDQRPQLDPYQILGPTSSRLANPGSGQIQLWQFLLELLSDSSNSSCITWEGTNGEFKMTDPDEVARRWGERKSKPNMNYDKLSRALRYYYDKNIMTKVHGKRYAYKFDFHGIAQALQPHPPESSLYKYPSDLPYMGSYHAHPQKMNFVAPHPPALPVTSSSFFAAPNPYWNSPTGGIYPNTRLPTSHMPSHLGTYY
# Outline: as §1
# ELF1 = ELF1 (Homo sapiens, UniProt P32519 1-619); details: protein: recombinant; tags: N-terminal GST; dsDNA, one strand shown
# ELF1, sequence (P32519 whole entry): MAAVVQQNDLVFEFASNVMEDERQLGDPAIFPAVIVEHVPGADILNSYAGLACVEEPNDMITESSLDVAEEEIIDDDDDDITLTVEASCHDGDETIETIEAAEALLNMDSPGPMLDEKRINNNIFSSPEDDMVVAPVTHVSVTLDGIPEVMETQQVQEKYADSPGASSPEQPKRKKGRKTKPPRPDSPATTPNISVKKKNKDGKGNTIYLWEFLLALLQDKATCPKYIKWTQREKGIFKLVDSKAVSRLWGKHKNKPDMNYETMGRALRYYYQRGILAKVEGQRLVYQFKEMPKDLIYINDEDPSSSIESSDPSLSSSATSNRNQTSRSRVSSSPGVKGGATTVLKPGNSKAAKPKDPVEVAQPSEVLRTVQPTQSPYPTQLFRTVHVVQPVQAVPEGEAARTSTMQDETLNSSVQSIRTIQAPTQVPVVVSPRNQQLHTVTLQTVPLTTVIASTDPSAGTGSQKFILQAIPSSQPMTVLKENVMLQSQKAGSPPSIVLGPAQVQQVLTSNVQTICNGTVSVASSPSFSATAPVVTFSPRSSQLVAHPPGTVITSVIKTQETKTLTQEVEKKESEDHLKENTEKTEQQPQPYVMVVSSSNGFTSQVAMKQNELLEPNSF
# Outline: as §1
# EHF = target: T4, EHF (Homo sapiens, UniProt Q9NZC4 1-300); details: protein: recombinant; tags: N-terminal GST; dsDNA, one strand shown
# T4 sequence: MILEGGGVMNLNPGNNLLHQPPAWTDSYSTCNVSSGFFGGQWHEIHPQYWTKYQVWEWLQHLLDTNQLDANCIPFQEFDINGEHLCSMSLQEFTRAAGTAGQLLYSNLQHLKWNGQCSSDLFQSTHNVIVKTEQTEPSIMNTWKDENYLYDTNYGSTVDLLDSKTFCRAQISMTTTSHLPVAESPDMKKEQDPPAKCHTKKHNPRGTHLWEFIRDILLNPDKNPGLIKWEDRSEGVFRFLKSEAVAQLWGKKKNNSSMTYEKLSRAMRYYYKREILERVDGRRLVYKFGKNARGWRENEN
# Outline: as §1
# ELK3 = target: T5, ELK3 (Homo sapiens, UniProt P41970 1-407); details: protein: recombinant; tags: N-terminal GST; dsDNA, one strand shown
# T5 sequence: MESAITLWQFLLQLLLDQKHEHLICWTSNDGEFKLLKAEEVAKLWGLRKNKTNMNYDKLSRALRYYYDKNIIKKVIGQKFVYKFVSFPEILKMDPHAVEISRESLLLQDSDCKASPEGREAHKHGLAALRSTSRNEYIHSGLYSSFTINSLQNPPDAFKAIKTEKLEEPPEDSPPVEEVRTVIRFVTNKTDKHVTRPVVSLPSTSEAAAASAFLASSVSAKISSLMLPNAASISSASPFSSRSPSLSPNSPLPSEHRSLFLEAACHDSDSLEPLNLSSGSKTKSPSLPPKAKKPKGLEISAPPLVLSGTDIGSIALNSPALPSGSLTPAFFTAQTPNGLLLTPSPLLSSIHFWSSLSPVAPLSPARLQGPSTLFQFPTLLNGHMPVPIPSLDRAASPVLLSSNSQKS
# Outline: as §1
# FEV = target: T6, FEV (Homo sapiens, UniProt Q99581 1-238); details: protein: recombinant; tags: N-terminal GST; dsDNA, one strand shown
# T6 sequence: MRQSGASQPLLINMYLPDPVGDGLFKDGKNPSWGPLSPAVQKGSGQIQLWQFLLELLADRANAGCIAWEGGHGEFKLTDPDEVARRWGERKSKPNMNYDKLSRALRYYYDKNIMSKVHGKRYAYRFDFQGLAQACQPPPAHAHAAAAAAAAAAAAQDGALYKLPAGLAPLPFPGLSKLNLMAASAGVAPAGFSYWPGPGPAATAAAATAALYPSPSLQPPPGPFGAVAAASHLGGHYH
# Outline: as §1
# ETV5 = ETV5 (Homo sapiens, UniProt P41161 1-510); details: protein: recombinant; tags: N-terminal GST; dsDNA, one strand shown
# ETV5, sequence (P41161 whole entry): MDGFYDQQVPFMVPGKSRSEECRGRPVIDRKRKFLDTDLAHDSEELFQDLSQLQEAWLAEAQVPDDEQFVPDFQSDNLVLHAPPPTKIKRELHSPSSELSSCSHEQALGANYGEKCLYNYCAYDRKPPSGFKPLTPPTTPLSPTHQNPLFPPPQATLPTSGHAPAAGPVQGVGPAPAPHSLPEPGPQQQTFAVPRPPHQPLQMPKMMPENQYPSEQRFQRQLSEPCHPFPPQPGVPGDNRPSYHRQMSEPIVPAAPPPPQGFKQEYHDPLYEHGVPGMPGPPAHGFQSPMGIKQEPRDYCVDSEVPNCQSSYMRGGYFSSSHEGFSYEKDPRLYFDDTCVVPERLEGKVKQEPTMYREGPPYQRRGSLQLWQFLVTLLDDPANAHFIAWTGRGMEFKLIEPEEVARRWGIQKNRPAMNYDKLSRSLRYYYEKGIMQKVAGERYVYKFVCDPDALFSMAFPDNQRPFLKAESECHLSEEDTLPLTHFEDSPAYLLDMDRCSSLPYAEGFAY
# Outline: as §1
# HSF1 = HSF1 (Homo sapiens, UniProt Q00613 1-529); details: protein: recombinant; tags: N-terminal GST; chain copies: 3; dsDNA, one strand shown
# HSF1, sequence (Q00613 whole entry): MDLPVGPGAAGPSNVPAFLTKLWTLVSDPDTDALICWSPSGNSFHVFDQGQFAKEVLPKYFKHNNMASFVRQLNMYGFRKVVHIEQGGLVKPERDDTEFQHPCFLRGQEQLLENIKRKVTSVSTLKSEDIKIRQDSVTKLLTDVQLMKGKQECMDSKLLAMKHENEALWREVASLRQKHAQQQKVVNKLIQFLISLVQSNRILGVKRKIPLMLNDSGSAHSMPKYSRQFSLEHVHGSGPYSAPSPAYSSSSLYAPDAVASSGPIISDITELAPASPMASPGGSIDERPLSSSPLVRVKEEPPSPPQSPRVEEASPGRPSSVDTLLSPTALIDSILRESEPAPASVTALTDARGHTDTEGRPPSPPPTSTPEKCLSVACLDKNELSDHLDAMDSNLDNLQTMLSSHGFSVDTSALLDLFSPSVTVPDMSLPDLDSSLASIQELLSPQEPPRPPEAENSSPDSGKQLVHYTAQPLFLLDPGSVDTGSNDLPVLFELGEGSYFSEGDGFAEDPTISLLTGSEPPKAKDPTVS
# Outline: as §1
# SPIC = target: T7, SPIC (Homo sapiens, UniProt Q8N5J4 1-248); details: protein: recombinant; tags: N-terminal GST; dsDNA, one strand shown
# T7 sequence: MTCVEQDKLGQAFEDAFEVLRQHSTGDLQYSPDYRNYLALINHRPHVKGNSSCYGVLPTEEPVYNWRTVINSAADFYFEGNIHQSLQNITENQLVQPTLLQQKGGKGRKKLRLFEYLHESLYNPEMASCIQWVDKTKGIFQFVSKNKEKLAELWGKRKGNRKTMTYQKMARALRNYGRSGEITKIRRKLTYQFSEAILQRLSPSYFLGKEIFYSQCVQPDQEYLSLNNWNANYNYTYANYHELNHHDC
# Outline: as §1
# ELF4 = ELF4 (Homo sapiens, UniProt Q99607 1-663); details: protein: recombinant; tags: N-terminal GST; dsDNA, one strand shown
# ELF4, sequence (Q99607 whole entry): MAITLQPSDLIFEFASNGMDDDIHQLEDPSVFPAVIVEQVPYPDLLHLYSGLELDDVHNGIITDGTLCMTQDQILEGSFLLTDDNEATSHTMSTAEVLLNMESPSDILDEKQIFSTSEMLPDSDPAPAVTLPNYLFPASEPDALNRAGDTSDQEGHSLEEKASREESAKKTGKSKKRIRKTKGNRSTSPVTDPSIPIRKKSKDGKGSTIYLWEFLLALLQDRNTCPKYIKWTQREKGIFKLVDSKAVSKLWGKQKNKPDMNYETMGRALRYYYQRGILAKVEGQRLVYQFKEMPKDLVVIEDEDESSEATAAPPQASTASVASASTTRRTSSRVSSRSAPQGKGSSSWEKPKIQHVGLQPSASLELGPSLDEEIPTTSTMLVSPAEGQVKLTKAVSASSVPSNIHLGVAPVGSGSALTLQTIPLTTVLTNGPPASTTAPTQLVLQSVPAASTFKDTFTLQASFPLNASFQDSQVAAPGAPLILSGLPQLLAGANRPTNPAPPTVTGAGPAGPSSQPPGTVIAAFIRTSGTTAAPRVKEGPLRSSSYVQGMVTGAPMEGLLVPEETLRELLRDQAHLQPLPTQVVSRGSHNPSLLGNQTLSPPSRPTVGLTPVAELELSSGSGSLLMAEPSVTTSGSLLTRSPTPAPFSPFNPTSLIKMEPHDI
# Outline: as §1
# ELK4 = target: T8, ELK4 (Homo sapiens, UniProt P28324-2 1-405); details: protein: recombinant; tags: N-terminal GST; dsDNA, one strand shown
# T8 sequence: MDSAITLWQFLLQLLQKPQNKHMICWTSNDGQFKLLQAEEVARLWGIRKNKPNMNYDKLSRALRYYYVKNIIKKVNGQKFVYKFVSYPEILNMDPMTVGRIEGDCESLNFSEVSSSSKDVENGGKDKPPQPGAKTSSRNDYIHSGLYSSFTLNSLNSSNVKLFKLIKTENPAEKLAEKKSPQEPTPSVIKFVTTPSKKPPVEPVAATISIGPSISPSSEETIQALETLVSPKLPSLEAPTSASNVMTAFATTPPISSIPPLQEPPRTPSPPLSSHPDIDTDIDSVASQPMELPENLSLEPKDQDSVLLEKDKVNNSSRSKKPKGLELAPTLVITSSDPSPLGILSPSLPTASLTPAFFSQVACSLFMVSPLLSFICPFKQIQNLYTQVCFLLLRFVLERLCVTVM
# Outline: as §1
# ETV2 = target: T9, ETV2 (Homo sapiens, UniProt O00321 1-342); details: protein: recombinant; tags: N-terminal GST; dsDNA, one strand shown
# T9 sequence: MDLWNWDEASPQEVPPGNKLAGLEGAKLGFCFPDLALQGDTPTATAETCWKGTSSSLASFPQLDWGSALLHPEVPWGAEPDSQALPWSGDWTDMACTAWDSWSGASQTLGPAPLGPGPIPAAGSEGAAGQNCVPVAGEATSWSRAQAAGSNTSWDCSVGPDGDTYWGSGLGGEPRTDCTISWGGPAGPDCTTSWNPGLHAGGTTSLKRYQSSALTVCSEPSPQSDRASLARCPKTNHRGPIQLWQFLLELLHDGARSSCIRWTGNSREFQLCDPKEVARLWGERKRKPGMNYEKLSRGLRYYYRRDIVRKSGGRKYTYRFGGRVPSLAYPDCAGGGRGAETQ
# Outline: as §1
# ELF3 = target: T10, ELF3 (Homo sapiens, UniProt P78545 1-371); details: protein: recombinant; tags: N-terminal GST; dsDNA, one strand shown
# T10 sequence: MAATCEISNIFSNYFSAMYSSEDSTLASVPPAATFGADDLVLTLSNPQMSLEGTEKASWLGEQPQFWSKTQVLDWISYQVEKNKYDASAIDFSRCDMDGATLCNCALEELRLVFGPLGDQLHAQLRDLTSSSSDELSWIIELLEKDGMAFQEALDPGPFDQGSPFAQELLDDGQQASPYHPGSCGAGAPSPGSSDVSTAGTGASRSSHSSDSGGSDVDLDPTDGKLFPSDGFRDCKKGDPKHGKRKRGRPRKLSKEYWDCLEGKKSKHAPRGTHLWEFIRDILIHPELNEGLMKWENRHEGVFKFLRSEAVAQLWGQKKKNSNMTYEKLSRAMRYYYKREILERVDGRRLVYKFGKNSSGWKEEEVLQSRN
# Outline: as §1
# CRX = CRX (Homo sapiens, UniProt O43186 1-299); details: protein: recombinant; tags: N-terminal GST; dsDNA, one strand shown
# CRX, sequence (O43186 whole entry): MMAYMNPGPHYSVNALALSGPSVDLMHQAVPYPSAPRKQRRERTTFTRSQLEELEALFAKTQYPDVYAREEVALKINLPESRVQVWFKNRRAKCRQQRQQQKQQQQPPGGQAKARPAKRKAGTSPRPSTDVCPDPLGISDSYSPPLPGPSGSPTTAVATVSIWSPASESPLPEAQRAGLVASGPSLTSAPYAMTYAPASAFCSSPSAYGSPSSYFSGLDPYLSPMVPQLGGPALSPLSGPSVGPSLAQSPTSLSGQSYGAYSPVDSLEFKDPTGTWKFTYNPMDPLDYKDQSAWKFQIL
# Outline: as §1
# ETV1 = ETV1 (Homo sapiens, UniProt P50549 1-477); details: protein: recombinant; tags: N-terminal GST; dsDNA, one strand shown
# ETV1, sequence (P50549 whole entry): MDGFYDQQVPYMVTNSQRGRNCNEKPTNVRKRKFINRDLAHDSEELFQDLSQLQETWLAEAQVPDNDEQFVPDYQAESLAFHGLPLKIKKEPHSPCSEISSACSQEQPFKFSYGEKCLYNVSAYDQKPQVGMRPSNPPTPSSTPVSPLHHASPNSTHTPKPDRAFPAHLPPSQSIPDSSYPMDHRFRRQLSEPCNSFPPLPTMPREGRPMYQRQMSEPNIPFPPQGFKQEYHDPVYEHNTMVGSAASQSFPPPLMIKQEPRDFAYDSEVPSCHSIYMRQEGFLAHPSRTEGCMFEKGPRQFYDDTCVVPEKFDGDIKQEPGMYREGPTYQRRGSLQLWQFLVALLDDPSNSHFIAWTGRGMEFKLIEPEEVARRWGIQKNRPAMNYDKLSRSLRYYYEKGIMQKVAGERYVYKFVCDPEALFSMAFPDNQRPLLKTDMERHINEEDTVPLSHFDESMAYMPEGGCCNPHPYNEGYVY
# Outline: as §1
sequence,measurement,setting,value
TACAAG,binding signal,FLI1,"1.06 fold enrichment (6-mer frequency, TF over GST control)"
same,binding signal,ELK1,"1.03 fold enrichment (6-mer frequency, TF over GST control)"
same,binding signal,ERG,"1.04 fold enrichment (6-mer frequency, TF over GST control)"
same,binding signal,ELF1,"1.06 fold enrichment (6-mer frequency, TF over GST control)"
same,binding signal,EHF,"1.09 fold enrichment (6-mer frequency, TF over GST control)"
same,binding signal,ELK3,"1.04 fold enrichment (6-mer frequency, TF over GST control)"
same,binding signal,FEV,"1.01 fold enrichment (6-mer frequency, TF over GST control)"
same,binding signal,ETV5,"1.15 fold enrichment (6-mer frequency, TF over GST control)"
same,binding signal,HSF1,"1.07 fold enrichment (6-mer frequency, TF over GST control)"
same,binding signal,SPIC,"1.17 fold enrichment (6-mer frequency, TF over GST control)"
same,binding signal,ELF4,"1.1 fold enrichment (6-mer frequency, TF over GST control)"
same,binding signal,ELK4,"1.16 fold enrichment (6-mer frequency, TF over GST control)"
same,binding signal,ETV2,"1.03 fold enrichment (6-mer frequency, TF over GST control)"
same,binding signal,ELF3,"1.23 fold enrichment (6-mer frequency, TF over GST control)"
same,binding signal,CRX,"1.11 fold enrichment (6-mer frequency, TF over GST control)"
same,binding signal,ETV1,"1.06 fold enrichment (6-mer frequency, TF over GST control)"
